The record followed here is PubChem BioAssay (EPA / NIEHS).

Values joined by “and” are separate entries in the source; they are usually repeats but may differ in a detail not shown here. Identical values can stand only once. Some structures have more than one record in an assay (separate samples or runs), and their calls can disagree. Active and inactive are the calls of the source. Rule for the calls: active = hit-call score of the fitted dose curve at least 0.9, where 1 is the maximum; inactive = score below 0.9.

In experiment [1] the target is Paired box protein Pax-6 (Homo sapiens) (UniProt P26367). The experiment is described as follows: ATG_Pax6_CIS: Attagene CIS-FACTORIAL HepG2 Assay for human Paired Box 6 (PAX6) (AID 2282956). The conditions noted are these: HepG2 CIS-FACTORIAL PAX6 reporter transcription, RNA readout; actives raise or lower the signal. The method in brief:
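HepG2 cells transiently transfected with multiplexed cis-promoter reporter units (endogenous TF activity) were dosed for 24 h. Reporter mRNA was quantified by RT-PCR, 6-FAM labeling, HpaI digestion and capillary electrophoresis; bidirectional fitting versus DMSO baseline.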

A short description of experiment [2]: ATG_PXRE_CIS: Attagene CIS-FACTORIAL HepG2 Assay for human Pregnane X Receptor Element (PXRE) (AID 2282957). The settings on record: HepG2 Attagene CIS-FACTORIAL PXRE reporter, mRNA; actives raise or lower the signal. A digest of the protocol: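 Cells: HepG2, transiently transfected reporter units under cis promoter control. Exposure: 24 h. Detection: reporter mRNA via RT-PCR/CE fluorescence; bidirectional fitting, DMSO-referenced.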

The nature of experiment [3]: ATG_PPRE_CIS: Attagene CIS-FACTORIAL HepG2 Assay for human Peroxisome Proliferator-activated Response Element (PPRE) (AID 2282958). The settings on record: HepG2 PPRE cis-element reporter, Attagene transcription factor profiling; actives raise or lower the signal. A digest of the protocol:
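HepG2, transient MRTU transfection (cis promoter elements, endogenous TFs). 24 h dosing. RNA → oligo(dT) RT → PCR → 6-FAM primer extension → HpaI digest → CE. Bidirectional fit vs DMSO.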

Experiment [4] is described as follows: ATG_RORE_CIS: Attagene CIS-FACTORIAL HepG2 Assay for human RAR-related Orphan Receptor Element (RORE) (AID 2282959). The conditions noted are these: HepG2 Attagene cis-factorial RORE reporter, mRNA; actives raise or lower the signal. A digest of the protocol:
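Transient MRTU transfection of human HepG2 liver cells (FuGene 6); 24 h compound exposure; TriZol RNA, oligo(dT) RT, PCR, FAM labeling, HpaI cut, CE fragment analysis. DMSO = negative control/baseline.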

Experiment [5] can be described thus: ATG_Sox_CIS: Attagene CIS-FACTORIAL HepG2 Assay for human SRY-box transcription factor (SOX) (AID 2282960). The settings on record: HepG2 Attagene cis-factorial SOX reporter, mRNA; actives raise or lower the signal. A digest of the protocol:
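Endogenous factor activity in human liver HepG2 cells carrying transfected cis-regulated reporter units. RNA taken 24 h post-dose, reverse-transcribed, PCR-amplified and sized by capillary electrophoresis. Gain or loss of signal fitted relative to DMSO.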

The target of experiment [6] is Transcription factor Sp1 (Homo sapiens) (UniProt P08047). The experiment is described as follows: ATG_Sp1_CIS: Attagene CIS-FACTORIAL HepG2 Assay for human Specificity Protein 1 (Sp1) (AID 2282961). The settings on record: HepG2 Sp1 cis-reporter transcription, actives raise or lower the signal. The method in brief: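 Transient MRTU-transfected HepG2, 24 h compound exposure. Total RNA → oligo(dT) RT → PCR of reporter → 6-FAM primer extension → HpaI digest → CE. Endpoint fitted both directions vs DMSO.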

A short description of experiment [7]: ATG_SREBP_CIS: Attagene CIS-FACTORIAL HepG2 Assay for human Sterol Regulatory Element Binding (SREBP) (AID 2282962). The settings on record: HepG2 Attagene cis-factorial SREBP reporter, mRNA; actives raise or lower the signal. The method in brief: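 HepG2 cells transiently transfected with multiplexed cis-element reporter units report endogenous transcription factor activity. After 24 h of chemical exposure, reporter mRNA was quantified by RT-PCR, 6-FAM labelling, HpaI digestion and capillary electrophoresis; bidirectional fits used DMSO as baseline.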

In experiment [8] the target is Signal transducer and activator of transcription 3 (Homo sapiens) (UniProt P40763). The experiment is described as follows: ATG_STAT3_CIS: Attagene CIS-FACTORIAL HepG2 Assay for human Signal Transducer and Activator of Transcription 3 (STAT3) (AID 2282963). The settings on record: HepG2, Attagene cis-factorial STAT3 reporter transcription; actives raise or lower the signal. A digest of the protocol:
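Endogenous STAT3-responsive cis-element activity was read in transiently transfected HepG2 cells after 24 h treatment. Reporter transcripts were quantified via RT-PCR and capillary electrophoresis, with DMSO as negative control and bidirectional curve fitting.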

The nature of experiment [9]: ATG_TA_CIS: Attagene CIS-FACTORIAL HepG2 Assay for human TA Basal Promoter (AID 2282964). The settings on record: HepG2 Attagene CIS-factorial TA basal promoter reporter; actives raise or lower the signal. The method in brief:
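Background-control readout: TA basal promoter reporter mRNA, fitted in both directions relative to DMSO. Measured by RT-PCR and capillary electrophoresis 24 hours after treating HepG2 human liver cells transiently carrying multiplexed cis-regulated reporter constructs.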

A short description of experiment [10]: ATG_TCF_b_cat_CIS: Attagene CIS-FACTORIAL HepG2 Assay for human T-Cell-Factor with beta-catenin (TCF/b-cat) (AID 2282965). The settings on record: HepG2 TCF/beta-catenin cis-reporter transcription, actives raise or lower the signal. A digest of the protocol: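 Endogenous transcription factor activity is captured through cis-promoter reporter constructs transiently introduced into human HepG2 liver cells. Induced reporter mRNA is measured after 24 h and fitted bidirectionally relative to DMSO.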

Chain of Paired box protein Pax-6 (Homo sapiens) (P26367 whole entry, looked up): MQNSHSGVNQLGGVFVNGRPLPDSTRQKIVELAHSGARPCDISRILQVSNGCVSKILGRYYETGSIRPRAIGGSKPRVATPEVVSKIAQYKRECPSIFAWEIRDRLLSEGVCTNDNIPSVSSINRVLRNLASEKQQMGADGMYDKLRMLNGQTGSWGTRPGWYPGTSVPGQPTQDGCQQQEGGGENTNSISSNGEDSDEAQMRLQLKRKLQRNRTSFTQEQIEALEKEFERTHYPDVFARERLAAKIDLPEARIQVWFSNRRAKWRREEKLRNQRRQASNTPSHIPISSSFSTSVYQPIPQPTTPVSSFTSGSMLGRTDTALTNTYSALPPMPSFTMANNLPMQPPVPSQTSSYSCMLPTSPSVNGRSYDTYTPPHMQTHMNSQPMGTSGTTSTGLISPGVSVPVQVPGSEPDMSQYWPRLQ
Chain of Signal transducer and activator of transcription 3 (Homo sapiens) (P40763 whole entry, looked up): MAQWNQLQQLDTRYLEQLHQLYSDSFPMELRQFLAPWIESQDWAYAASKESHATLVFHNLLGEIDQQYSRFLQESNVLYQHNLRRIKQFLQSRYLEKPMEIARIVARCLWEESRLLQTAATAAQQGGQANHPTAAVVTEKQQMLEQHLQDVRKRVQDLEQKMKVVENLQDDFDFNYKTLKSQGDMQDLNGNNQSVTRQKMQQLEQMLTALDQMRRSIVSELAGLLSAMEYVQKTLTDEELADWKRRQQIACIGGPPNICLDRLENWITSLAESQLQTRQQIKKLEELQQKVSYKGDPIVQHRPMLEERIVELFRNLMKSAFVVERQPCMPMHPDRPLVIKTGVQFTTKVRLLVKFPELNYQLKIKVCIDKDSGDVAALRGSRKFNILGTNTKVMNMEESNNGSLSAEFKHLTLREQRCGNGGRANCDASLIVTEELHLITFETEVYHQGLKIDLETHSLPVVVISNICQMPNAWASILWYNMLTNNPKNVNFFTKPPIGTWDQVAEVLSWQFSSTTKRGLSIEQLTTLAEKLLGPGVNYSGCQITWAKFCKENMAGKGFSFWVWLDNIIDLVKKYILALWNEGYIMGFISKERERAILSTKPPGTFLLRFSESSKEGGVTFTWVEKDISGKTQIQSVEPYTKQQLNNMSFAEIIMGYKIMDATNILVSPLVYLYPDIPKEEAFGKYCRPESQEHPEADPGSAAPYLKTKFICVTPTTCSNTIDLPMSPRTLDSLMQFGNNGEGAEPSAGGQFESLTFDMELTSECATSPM
Chain of Transcription factor Sp1 (Homo sapiens) (P08047 whole entry, looked up): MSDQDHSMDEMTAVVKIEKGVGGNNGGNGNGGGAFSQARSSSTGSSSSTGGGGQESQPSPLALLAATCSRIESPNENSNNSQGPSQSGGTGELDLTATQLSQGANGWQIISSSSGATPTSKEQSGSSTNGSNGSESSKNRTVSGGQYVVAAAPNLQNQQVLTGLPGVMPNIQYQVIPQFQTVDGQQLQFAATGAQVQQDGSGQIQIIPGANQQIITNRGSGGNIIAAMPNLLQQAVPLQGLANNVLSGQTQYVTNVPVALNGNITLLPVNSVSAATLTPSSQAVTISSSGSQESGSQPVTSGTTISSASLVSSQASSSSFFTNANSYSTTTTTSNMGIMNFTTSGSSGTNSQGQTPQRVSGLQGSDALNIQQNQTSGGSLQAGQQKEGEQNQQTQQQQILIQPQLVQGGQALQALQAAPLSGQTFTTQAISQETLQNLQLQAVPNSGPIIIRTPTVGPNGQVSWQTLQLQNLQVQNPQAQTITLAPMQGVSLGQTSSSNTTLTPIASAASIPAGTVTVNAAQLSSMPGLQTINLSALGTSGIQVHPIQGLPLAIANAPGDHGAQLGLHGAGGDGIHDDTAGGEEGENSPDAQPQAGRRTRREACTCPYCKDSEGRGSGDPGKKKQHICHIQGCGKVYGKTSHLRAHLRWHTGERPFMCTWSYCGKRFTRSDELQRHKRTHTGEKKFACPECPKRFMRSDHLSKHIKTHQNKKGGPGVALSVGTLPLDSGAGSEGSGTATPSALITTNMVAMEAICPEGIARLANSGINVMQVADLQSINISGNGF

Take `CCCCc1oc2ccccc2c1C(=O)c1cc(I)c(OCCN(CC)CC)c(I)c1`: the AC50 (in general, the concentration giving half of the maximal activity seen) in experiment [1] was 20.2 µM (active); in experiment [2], 1.44 µM (active); in experiment [5], 128 µM (active); in experiment [6], 130 µM (active); in [7], 19.7 µM (active); in [9], 19.8 µM (active). Also, the compound was called inactive in experiment [3], in experiment [4] and in experiment [8].

As for `CC1COCc2cc3c(cc21)C(C)(C)C(C)C3(C)C` (stereo unspecified), the AC50 is 160 µM (active) in experiment [1]; 1.23 µM (active) in experiment [2]; 164 µM (active) in experiment [4]; 73.2 µM (active) in [5]; 100 µM (active) in experiment [6]; 176 µM (active) in [8]. In addition, in [9], the AC50 was 168 µM (active). Moreover, the compound was classed as inactive in experiment [3] and in experiment [7].

Turning to `OCC1CCC(CO)CC1` (stereo unspecified), the compound was called inactive in [1], in experiment [2], in [3], in experiment [4], in experiment [5] and in experiment [6]. The compound was classed as inactive in experiment [7], in experiment [8] and in [9].

Turning to `CC(C)(C)c1ccc(O)c(O)c1`, the AC50 in [1] is 99.1 µM (active) and 57.3 µM (active); in experiment [2], 2.45 µM (active) [middle of 5 runs]; in experiment [4] it was 45.8 µM (active) and 27.9 µM (active) and 54.2 µM (active); in [7], 57.1 µM (active). Moreover, the compound was called inactive in [1], in experiment [3], in experiment [4], in experiment [5], in experiment [6] and in experiment [7]. Further, the compound was classed as inactive in experiment [8], in experiment [9] and in experiment [10].

Take `CCOC(=O)CN[C@@H](C(=O)N1CC[C@H]1C(=O)NCc1ccc(/C(N)=N/O)cc1)C1CCCCC1`: the outcome in [1], in experiment [2], in [3], in experiment [4], in experiment [5] and in [6] was inactive. The compound was classed as inactive in experiment [7], in experiment [8] and in [9].

As for `NCCN`, the compound was classed as inactive in experiment [1], in [2], in experiment [3], in experiment [4], in experiment [5] and in [6]. The compound was called inactive in [7], in experiment [9] and in experiment [10]. Also, the AC50 in experiment [2] was 164 µM (active).

On to `O=C(Nc1ccc(Cl)c(Cl)c1)c1cc(Cl)cc(Cl)c1O`, for which the AC50 in [1] was 30.5 µM (active); in [2], 1.49 µM (active); in experiment [3] it was 648 nM (active); in experiment [4], 0.903 µM (active). Besides, the call in experiment [5], in experiment [6], in experiment [7], in experiment [8] and in experiment [9] was inactive.

For the compound `Cc1cc(C(C)(C)C)c(O)c(C(C)(C)C)c1`, the result in experiment [1], in [3], in experiment [5], in experiment [9] and in experiment [10] was inactive. Also, the AC50 in [2] is 8.81 µM (active) and 603 nM (active); in [3], 11900 nM (active); in [6], 52.3 µM (active) and 97 µM (active); in experiment [7], 33.4 µM (active) and 60 µM (active).

In the case of `Cc1cc(C(=C2C=CC(=Nc3ccc(S(=O)(=O)O)cc3)C=C2)c2ccc(Nc3ccc(S(=O)(=O)O)cc3)cc2)cc(S(=O)(=O)O)c1N`, the result in [1], in experiment [2], in [3], in experiment [4], in [5] and in [6] was inactive. Also, the compound was classed as inactive in experiment [7], in experiment [8] and in experiment [9].

`CCOC(=O)c1nc(C(Cl)(Cl)Cl)n(-c2ccc(Cl)cc2Cl)n1`: the result in [1], in experiment [3], in experiment [5] and in experiment [8] was inactive. The AC50 was 2.06 µM (active) in [2]; 167 µM (active) in experiment [4]; 54.6 µM (active) in experiment [6]; 27.7 µM (active) in [7]; 173 µM (active) in experiment [9].

With `CCCCCCCC(OC)OC`, the result in experiment [1], in [2], in [3], in [4], in experiment [5] and in [6] was inactive. Besides, the result in experiment [7], in [8] and in experiment [9] was inactive.

For `O=C(CC(=O)C(F)(F)C(F)(F)C(F)(F)F)c1cccs1`, the call in [1], in experiment [4], in experiment [5], in experiment [6], in [8] and in experiment [9] was inactive. Moreover, in experiment [10], the compound was classed as inactive. The concentration at half-maximal activity (AC50) is 12.9 µM (active) and 12.8 µM (active) in experiment [2]; 8.07 µM (active) and 26.2 µM (active) in [3]; 15.6 µM (active) in [4]; 39.6 µM (active) in experiment [6]; 16.2 µM (active) and 80.3 µM (active) in experiment [7].
